Measured values published in PubChem BioAssay AID504890 (The Scripps Research Institute Molecular Screening Center, 2011).
A number with no mark means an inactive call.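 How the source made its calls: active means EC50 at or below 10 µM; inactive means EC50 above 10 µM.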

Experiment: FP signal increase by Cy5-IP20 peptide alone, dose response, artefact control for PKA-R2B complex activator project, biochemical, fluorescence polarization, 1536-well HTS (AID 504890)
Settings: Cy5-IP20 FP artifact counterscreen, no PKA-R2B complex

## Nc1nc2c(nc(Br)n2[C@@H]2O[C@@H]3COP(=O)(O)O[C@H]3[C@H]2O)c(=O)[nH]1
  EC50: > 114 µM

## Nc1ncnc2c1nc(Sc1ccc(Cl)cc1)n2[C@@H]1O[C@@H]2COP(=O)(O)O[C@H]2[C@H]1O
  EC50: > 114 µM

## Nc1ncnc2c1nc(Br)n2[C@@H]1O[C@@H]2COP(=O)(O)O[C@H]2[C@H]1O
  EC50: > 114 µM

## CCCC(=O)Nc1ncnc2c1ncn2[C@@H]1O[C@@H]2OP(=O)(O)OC[C@H]2[C@H]1OC(=O)CCC
  EC50: > 114 µM

## O=C(O)c1sccc1SCc1ccc(Cl)cc1Cl
  EC50: > 114 µM

## CCOP1(=O)OCC2OC(n3cnc4c(N)ncnc43)C(O)C2O1 (centres undefined)
  EC50: > 114 µM

## CCCC(=O)Nc1ncnc2c1ncn2[C@@H]1O[C@@H]2COP(=O)(O)O[C@H]2[C@H]1OC(=O)CCC
  EC50: > 114 µM

## O=S(=O)(O)c1cccc2c(N=Nc3ccc(O)c4ncccc34)cccc12
  EC50: > 114 µM

## CN(C)c1ccc(N=Nc2ccc(S(=O)(=O)O)cc2)c2ccccc12
  EC50: > 114 µM
